This note sets out measurements from PubChem BioAssay AID652105 (National Center for Advancing Translational Sciences (NCATS), 2013).

Among all 330,000 compounds or so, about 4,100 (1.2%) were called active. Not shown: some 2% with an inconclusive outcome. The calls were made as follows: active = max response of -50% or lower; inconclusive = between -30% and -50%; inactive = -30% or higher. For the sample, actives were picked, then their nearest neighbours and some compounds at random.
% is scaled to controls: 0 for no effect and ±100 for the full control effect.

Phosphatidylinositol 5-phosphate 4-kinase type-2 alpha (Homo sapiens), sequence (P48426 whole entry, looked up): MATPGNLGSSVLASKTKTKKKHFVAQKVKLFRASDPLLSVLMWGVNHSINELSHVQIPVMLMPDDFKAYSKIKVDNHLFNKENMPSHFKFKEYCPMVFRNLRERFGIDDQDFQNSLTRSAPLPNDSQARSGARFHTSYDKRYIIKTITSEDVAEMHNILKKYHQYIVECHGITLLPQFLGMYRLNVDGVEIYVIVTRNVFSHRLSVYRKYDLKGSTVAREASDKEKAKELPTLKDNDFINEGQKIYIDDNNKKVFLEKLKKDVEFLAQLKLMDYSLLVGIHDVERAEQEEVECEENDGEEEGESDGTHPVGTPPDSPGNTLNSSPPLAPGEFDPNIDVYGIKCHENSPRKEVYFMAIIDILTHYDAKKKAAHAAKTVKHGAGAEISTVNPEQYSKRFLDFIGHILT

The target of this test is Phosphatidylinositol 5-phosphate 4-kinase type-2 alpha (Homo sapiens) (UniProt P48426). Briefly: qHTS for Inhibitors of phosphatidylinositol 5-phosphate 4-kinase (PI5P4K). Also: value at the top dose of about 77 µM. As to conditions: PI5P4Kalpha enzyme, ADP-Glo luminescence, 60 min; hits give low values. Put shortly:
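Enzyme plus substrate dispensed, test compounds pinned in, then ATP (5 microM final) added. After 60 min at RT, ADP-Glo reagent 1 for 45 min and reagent 2 for 30 min preceded luminescence imaging.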
For orientation: Quantitative high-throughput screening tests each substance at several concentrations.
Take `Cc1ccc(N=Cc2c(O)cc(C)oc2=O)c(C)c1`: the max response is -7.86% (inactive).

As for `CSc1nnc(SCc2nc3sc(C(=O)O)c(C)c3c(=O)[nH]2)s1`, the max response is -79.5% (active). To `CCCCn1nnnc1C(c1ccccc1)N1CCN(c2ccccc2OC)CC1` (configuration not stated) belongs 1.03% (inactive).

With `O=C(CSc1nnnn1C1CCCC1)N1CCCCC1`, the max response is 1.79% (inactive).

In the case of `COc1cccc(NC(=O)NCCN2CCCCC2)c1`, the max response was 3.3% (inactive).

`COc1ccc(S(=O)(=O)Nc2ccc3c(c2)OCO3)cc1Cl`: the max response was -4.52% (inactive).

In the case of `N#C/C(=C(/O)COC(=O)COc1ccc(Cl)cc1)c1nc2ccccc2[nH]1`, the max response was -17% (inactive).

For the molecule `CC(CNC(=O)c1ccc(Br)o1)NC(=O)c1ccc(Br)o1` (configuration not stated), the max response was -54.6% (active). To `O=C(/C=C(O)/C=C/c1ccc(O)cc1)/C=C/c1ccc(O)cc1` belongs -59.8% (active); to `CC(=O)C1=CCC(c2ccccc2)N(S(=O)(=O)c2ccc(C)cc2)C1` (configuration not stated), -0.133% (inactive); to `CCc1nnc(NS(=O)(=O)c2ccc(NC(=O)c3cccc(OC(F)(F)C(F)F)c3)cc2)s1`, -19.6% (inactive). The result for `COc1cc2c(=O)n(C)c3ccccc3c2cc1OC` reads 1.08% (inactive); that for `COCCNC(=O)Nc1ccc2nc(-c3ccco3)c(-c3ccco3)nc2c1`, -88.9% (active); that for `COc1cccc(-c2cc(NC(C)=O)c3ncc(-c4cccc(C(C)=O)c4)n3c2)c1`, -0.237% (inactive).

Take `Cc1ccc(/C=N/NC(=S)Nc2cccc(S(=O)(=O)N(C)C)c2)o1`: the max response is -3.83% (inactive). As for `COc1ccc(C2OC(CCc3ccccc3)Cc3[nH]c(=S)[nH]c(=O)c32)cc1` (configuration not stated), the max response was -4.14% (inactive). In the case of `N#C/C(=C(/O)COc1cccc2ccccc12)c1nc2ccccc2[nH]1`, the max response was -15.3% (inactive). Regarding `O=c1[nH]c(/C=C/c2cccc(Br)c2)nc2ccccc12`, the max response was -0.363% (inactive). For `COc1ccc2[nH]cc(CCN3C(=O)c4ccc(C(=O)O)cc4C3=O)c2c1`, the max response is -70.3% (active).

On to `O=C1c2ccccc2-c2ccccc2NC1O` (configuration not stated), for which the max response is -1.89% (inactive).

For `C=CC(=O)Nc1ccc(Nc2ccnc(Nc3ccc(N4CCN(C)CC4)cc3)n2)cc1`, the max response is -68.9% (active).

With `Clc1cccc(Cc2c(-c3cccc(Cl)c3)nc3ccc(Cl)cn23)c1`, the max response was -3.6% (inactive). The result for `CC1(C(=O)Nc2ccc3c(c2)OCCO3)CCN1C(=O)Cc1cc(F)ccc1F` (configuration not stated) reads 2.77% (inactive); that for `CCCS(=O)(=O)NC(=O)C1(C)CCCN(C(=O)c2cccs2)C1` (configuration not stated), 5.25% (inactive). To `COc1ccc2[nH]c(=S)cc(C)c2c1` belongs -9.52% (inactive).

Take `CCCC(=O)N1CCC1(C)C(=O)NCc1ccc(SC)cc1` (configuration not stated): the max response was 0.695% (inactive).

In the case of `O=C1Nc2cc(C(=O)N3CCC(N4CCCCC4)CC3)ccc2S/C1=C\c1ccccc1`, the max response is -1.98% (inactive). Take `COc1ccc(C(C(=O)Nc2c(C)cccc2C)N2CCN(c3ccc(C)cc3)CC2)cc1` (configuration not stated): the max response was 5.89% (inactive).

Take `CCCc1nc2c3ccccc3ccn2c1Cc1ccccc1C(F)(F)F`: the max response is -0.571% (inactive).

As for `NS(=O)(=O)c1ccc(-c2ccc(/C=C3\SC(=O)NC3=O)o2)cc1`, the max response is -52.9% (active). The result for `CC1(Cc2ccccc2C#N)C(=O)Nc2ccc(-c3ccc4[nH]ccc4c3)cc21` (configuration not stated) reads -19.1% (inactive); that for `Cc1ccc(Cc2c(-c3ccccc3)nc3ccc(Cl)cn23)cc1`, 3.67% (inactive). The result for `CCOC(=O)[C@]12CCCC=C1N(CCC1=CCCCC1)C(=O)[C@H](CC(=O)N1CCCCC1)C2` reads -3.48% (inactive); that for `CC(C)c1cc(Cn2c3ccccc3c(=O)n2C(C)Cn2cc(C3CC3)nn2)on1` (configuration not stated), -4.48% (inactive); that for `Cc1cccc(C)c1-n1nnnc1C1(C)CCC(=O)N1CCOc1ccccc1` (configuration not stated), 6.34% (inactive). The result for `C[N+](C)(CCCCCC[N+](C)(C)CCCN1C(=O)c2cccc3cccc(c23)C1=O)CCCN1C(=O)c2cccc3cccc(c23)C1=O` reads -72.8% (active); that for `CCCOc1ccc(F)cc1-c1cc(C(=O)Nc2ccc(F)cc2)[nH]n1`, 0.345% (inactive).

For the molecule `CCOC1=C2[C@@H](CN(S(=O)(=O)c3ccc(C)cc3)[C@H]2c2ccccc2F)[C@H]2C(=O)N(Cc3ccccc3)C(=O)[C@H]2C1`, the max response is -0.38% (inactive). The result for `COc1ccc(NC(=O)C(c2ccncc2)n2c(=O)c(-c3cc4ccccc4[nH]3)nc3ccccc32)cc1` (configuration not stated) reads 0.0077% (inactive); that for `CCOC(=O)[C@]12CCCC=C1N(Cc1ccc3c(c1)OCO3)C(=O)[C@H](CC(=O)NCc1cccs1)C2`, 3.13% (inactive); that for `CCCCOCCCNC(=O)C[C@@H]1C[C@@]2(C(=O)OCC)CCCC=C2N(CCC2=CCCCC2)C1=O`, 1.62% (inactive).

For `Cc1cc(=O)n2[nH]c(-c3cccc(Cl)c3)cc2n1`, the max response was -3.84% (inactive). For the molecule `NC(c1ccccc1)c1csc(NC(=O)Nc2cccc(C(F)(F)F)c2)n1` (configuration not stated), the max response is -16.7% (inactive). The result for `COc1ccc(C(O)C(O)(C(=O)OC(C)C)c2ccc(C)cc2)cc1` (configuration not stated) reads -0.92% (inactive). As for `COC(=O)c1ccc2nc(-c3ccccc3)c(Cc3ccc(OC)cc3C)n2c1`, the max response was -3.87% (inactive).

In the case of `CCc1nnc(NS(=O)(=O)c2ccc(NC(=S)NC(=O)/C=C/c3cccs3)cc2)s1`, the max response was -51.8% (active). In the case of `N#CCc1c(C#N)c(N)nc(N2CCCC2)c1C#N`, the max response is -5.04% (inactive).

In the case of `O=C(O)c1ccc2c(=O)n3c(nc2c1)/C(=C/c1ccc(OC(F)F)cc1OC(F)F)CC3`, the max response is -50.1% (active). The result for `O=c1oc(/C=C/c2ccccc2)nc2ccccc12` reads 8.43% (inactive); that for `CCc1nc2c(OCCOc3ccccc3)cccn2c1N(C)C(=O)c1cccs1`, -2.92% (inactive); that for `O=[n+]1c2c(n([O-])c3cc(Br)ccc31)CCC2`, -56.6% (active).

Regarding `Fc1ccccc1/C=N/n1c(-c2cccnc2)n[nH]c1=S`, the max response is 5.87% (inactive). To `Cn1c(SCC(=O)NC2CCCCC2)nnc1-c1cc2ccccc2o1` belongs 1.01% (inactive); to `C#CCOCCOCCOCCNc1nc(N2CCN(C(=O)CCCCCCCCCCNC(=O)[C@H]([C@@H](C)CC)n3cc(CCCCN=C(N)N)nn3)CC2)nc(N2CCN(C(=O)CCCCCCCCCCNC(=O)[C@H](CO)n3cc(CCCSC)nn3)CC2)n1`, -95.3% (active); to `O=C(N/N=C/c1cc2c(cc1Br)OCO2)C1COc2ccccc2O1` (configuration not stated), 0.44% (inactive). `Cc1ccc(OCc2n[nH]c(=S)n2-c2ccccc2)cc1`: the max response is -0.211% (inactive). For `CCN1C(=O)[C@@H]2[C@@H]3CN(S(=O)(=O)c4ccccc4C)[C@@H](c4ccc(Cl)cc4)[C@@H]3C(=O)C[C@@H]2C1=O`, the max response was -5.23% (inactive). The result for `Fc1ccc(COc2ccc(-c3nnco3)cc2)cc1` reads -2.69% (inactive); that for `COc1cc(OC)c(C(=O)NNC(=O)c2ccc(NS(=O)(=O)c3cccs3)cc2)cc1OC`, -9.62% (inactive). To `S=c1[nH]nc2c3c4c(sc3ncn12)CCCC4` belongs -58.2% (active); to `CCOC(=O)C1=CC[C@@H](c2ccccc2)N(S(=O)(=O)c2ccc(C)cc2)[C@H]1c1cccc(OC)c1`, 4.01% (inactive). To `C=CCC[C@H](CCCCC)OC(=O)/C=C/[C@H](O)[C@@H](O)C[C@@H](O)CC=C` belongs 17.1% (inactive); to `Cc1cc(Cl)ccc1-c1nc(NCCN(C)C)nc2ccsc12`, 2.25% (inactive). As to `CC(C)C[C@@H]1Cc2[nH][nH]c(=O)c2[C@H](CCc2ccccc2)O1`, the max response is 19.9% (inactive). Take `CCCC(=O)N1CCC1(C)C(=O)NCc1ccc(C(C)C)cc1` (configuration not stated): the max response is -1.03% (inactive). In the case of `COc1ccc(C(=O)N2CCCCC2c2cc(C(=O)Nc3ccc(F)c(Cl)c3)no2)cc1` (configuration not stated), the max response is -6.25% (inactive). In the case of `O=C(COc1ccc(Br)cc1)OCC(=O)c1ccc[nH]1`, the max response is 1.45% (inactive). The result for `Cc1cc(O)c(Sc2ccccc2)c(=O)o1` reads 5.88% (inactive); that for `CN(C)c1cccc(NC(=O)c2ccc(-c3ccc(F)c(F)c3)c3ccoc23)c1`, 2.45% (inactive). To `COc1cccc(-c2nc3nc(C)cc(C)n3c2NC2CCCCC2)c1` belongs -7.02% (inactive).

Consider `CCCCNC(=O)C[C@@H]1C[C@@]2(C(=O)OC)CC(C)(C)CC=C2N(Cc2ccco2)C1=O`, for which the max response is 4.39% (inactive). The result for `CC(C)C1C(=O)N(Cc2cn(CCC3OCCO3)nn2)CCS(=O)(=O)N1Cc1ccc(-c2ccccc2C(F)(F)F)cc1` (configuration not stated) reads 22.5% (inactive); that for `CCc1c(C)[nH]c(=S)c(C#N)c1C`, -67.1% (active). The result for `CCCCCNC(=O)C1C(=O)Nc2ccccc2C(=O)N1C(C)(C)C` (configuration not stated) reads -7.39% (inactive); that for `O=C(N/N=C/c1ccco1)c1ccc(C(=O)N/N=C/c2ccco2)o1`, -70.9% (active); that for `CCOC(=O)N1C(=O)C[C@](Sc2ccc(C)cc2)(C(=O)OC)[C@H]1c1ccccc1`, 5.07% (inactive).

`CCOP(=O)(OCC)C(Cc1ccccc1)N=C(c1ccccc1)c1ccccc1` (configuration not stated): the max response is 10.7% (inactive).

For the molecule `OC(c1ccccc1)c1nc(-c2cnc3ccccc3c2)cs1` (configuration not stated), the max response is -0.318% (inactive).

In the case of `CCOc1ccc(CCNC(=O)COC(=O)c2ccc(C)c(S(=O)(=O)N3CCOCC3)c2)cc1OCC`, the max response was -2.07% (inactive). The result for `CCOC(=O)CSc1nccc(N(C)C)c1C#N` reads -3.71% (inactive); that for `COC(=O)[C@]12CCCCC=C1N(CCC1=CCCCC1)C(=O)[C@H](CC(=O)NCC1CCCCC1)C2`, 7.3% (inactive); that for `Cc1ccc(CNC(=O)c2cccc3c2C(=O)c2ccc(N4CCC(C)CC4)cc2S3(=O)=O)cc1`, -1.75% (inactive).
